mIDH1 inhibitor: human IDH1 R132H inhibition; O75874; IDH1-R132H enzyme, NADPH consumption, diaphorase/resazurin fluorescence; Potency, µM (titrated, usually from 76.6 µM), most hits filed as inhibitors; actives 0.093% (n = 390,000); AID 602179; note: nearly all actives have a fitted effect of over 65% in size
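IDH1-R132H (0.5 ug/mL dispensed) in pH 7.5 Tris buffer was preincubated 30 min with compound, then given a substrate mix of 0.016 mM NADPH and 2 mM alpha-KG for 80 min at room temperature; remaining NADPH was read by diaphorase/resazurin fluorescence.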
TrxR1 substrate: is turned over as a substrate by rat TrxR1 | Potency, µM (titrated, usually from 114 µM) | purified TrxR1 substrate turnover, NADPH consumption readout | actives 0.01% (n = 390,000) | O89049; note: nearly all actives have a fitted effect of over 50% in size
Target sequence (O89049 whole entry, looked up): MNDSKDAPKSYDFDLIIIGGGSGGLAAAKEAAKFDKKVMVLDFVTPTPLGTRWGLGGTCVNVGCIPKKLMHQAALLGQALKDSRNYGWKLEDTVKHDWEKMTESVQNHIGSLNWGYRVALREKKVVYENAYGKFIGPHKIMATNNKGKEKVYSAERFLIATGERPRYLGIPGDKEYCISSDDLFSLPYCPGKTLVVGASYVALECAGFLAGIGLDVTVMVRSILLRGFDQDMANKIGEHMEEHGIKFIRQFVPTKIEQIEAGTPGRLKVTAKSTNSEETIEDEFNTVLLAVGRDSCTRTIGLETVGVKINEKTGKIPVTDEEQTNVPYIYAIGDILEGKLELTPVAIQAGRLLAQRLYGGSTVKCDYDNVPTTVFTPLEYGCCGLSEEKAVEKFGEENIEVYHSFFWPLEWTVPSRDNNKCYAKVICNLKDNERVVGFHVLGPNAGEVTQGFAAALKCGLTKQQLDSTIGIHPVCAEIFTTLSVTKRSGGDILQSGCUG
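Rat TrxR1, dispensed at 90 nM, was prereduced with 400 uM NADPH (final) for 5 min at ~22 deg C, then incubated with compound 15 min before 400 uM selenite. A first-read NADPH fluorescence drop versus no-compound background flagged substrates.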
TrxR1 inh: rat TrxR1 inhibition. recombinant rTrxR1, NADPH fluorescence consumption, selenite substrate. Potency, µM (series often up to 114 µM), hits mostly inhibitors. actives 1% (n = 390,000); note: nearly all actives have a fitted effect of over 65% in size
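Rat TrxR1 (90 nM in the dispensed reagent) was pre-reduced with 400 uM NADPH for 5 min at room temperature, then incubated with compound for 15 min. After 400 uM selenite was added, NADPH fluorescence (Ex 340/Em 450 nm) was followed for 8 min.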
VDR inhibitor: inhibitors of human vitamin D receptor; actives 0.93% (n = 400,000); P11473; Potency, µM, most hits filed as inhibitors; VDR-SRC2-3 peptide fluorescence polarization, 2 h
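Reagent solutions, kept cold and dark, are dispensed first; compounds are then pinned in at 23 nl, plates briefly spun, and incubated 2 h at ambient temperature. Inhibition of VDR–SRC2-3 peptide binding is read by fluorescence polarization.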
PLK1 PBD block: blocks phosphopeptide binding to human PLK1 polo-box domain. P53350. Plk1 PBD binding of FITC phosphopeptide, fluorescence polarization. Potency, µM, actives largely listed as inhibitors. actives 2.8% (n = 360,000). AID 720504; note: series mostly up to about 57 µM; nearly all actives have a fitted effect of over 65% in size
Sfp inh: Sfp phosphopantetheinyl transferase inhibition; Biochemical Sfp PPTase activity, qHTS; Potency, µM, actives largely listed as inhibitors; actives 3.5% (n = 310,000);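 note: the enzyme is Sfp with the accession as filed and its product quenches rhodamine fluorescence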
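Compounds were incubated with enzyme (final 15 nM) for 15 min at room temperature before substrate addition started the reaction. Fluorescence at 525 nm excitation, 598 nm emission was recorded immediately and after 30 minutes.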
Hits are given with their value; i = inactive; ? = inconclusive; nt = no result shown; [ ] = another dose, or the depositor's remark. Most compounds without a hit are left out; they make up all but 5.2% or so of the library. Calls come from the whole dose curve; as a rule, active = well fitted curve in the direction sought with a large enough effect; inconclusive = small, poorly fitted or top-dose-only effect, or another doubt; inactive = no such curve, though single readings can be large; an effect the other way counts as inactive or inconclusive.

SMILES	mIDH1 inhibitor	TrxR1 substrate	TrxR1 inh	VDR inhibitor	PLK1 PBD block	Sfp inh
CCCCCC1OC1C/C=C\C/C=C\C/C=C\CCCC(=O)O (stereo not drawn)	nt	nt	nt	i	nt	i
O=C(NCc1ccccc1)[C@@H]1CCCN1C(=O)[C@@H]1CCCN1C(=O)c1cccs1	nt	nt	nt	nt	i	nt
CN1C(=O)/C(=C2\SC(N3CCCCCC3)=NC2=O)c2ccccc21	i	i	i	i	i	i
COC(=O)CCC(=O)OC1(C)C(=O)C2=CN(C(CO)CO)C(c3ccc(OC)cc3)=CC2=C(Br)C1=O (stereo not drawn)	nt	nt	nt	nt	nt	i
N/C(=N\OC(=O)c1cccs1)c1ccc(Cl)cc1	i	i	i	i	i	i
NS(=O)(=O)c1ccc(-c2ccc(/C=C3\SC(=S)N(C4CCS(=O)(=O)C4)C3=O)o2)cc1 (stereo not drawn)	i	i	i	?	i	?
CSc1nnc(N2C(=O)C(O)=C(C(=O)c3ccco3)C2c2ccccc2F)s1 (stereo not drawn)	i	i	7.94µM	i	i	i
Oc1ccccc1N1CCN(c2nnnn2-c2ccccc2)CC1	i	i	i	?	30µM	i
CC1(C)Cc2c(cnn2-c2ccc(F)cc2)C(NC(=O)c2ccco2)C1 (stereo not drawn)	i	i	i	i	i	i
COCC(=O)N1CCC(Oc2ccc(C(=O)NCc3cc(C(C)C)no3)cc2)CC1	i	i	i	i	?	i
COc1ccccc1-n1ccnc1SCC(=O)NCc1ccco1	i	i	i	?	23.8µM	i
Cn1c(=O)c(=O)n(C)c2cc(N3CCOCC3)c(NS(=O)(=O)c3ccc([N+](=O)[O-])cc3)cc21	i	i	i	i	19µM	50µM
Cc1ccc([C@H]2N[C@]3(CCCN(Cc4cccn4C)C3=O)[C@H]3C(=O)N(C)C(=O)[C@@H]23)cc1	i	nt	nt	nt	i	nt
CCCCC(CC)C(=O)Nc1ccc(Nc2ccccc2)cc1 (stereo not drawn)	i	i	i	i	i	i
O=C(O)C(Cc1ccccc1-c1ccccc1)C(=O)O	i	i	i	i	i	i
CCOC(=O)c1c(NC(C)=O)sc2c1CCC(C=NCCCN(CC)CC)=C2Sc1ccccc1	i	i	3.5µM	?	?	nt
CNC(=S)NNC(=O)c1ccc(=O)n(Cc2cccc(C(F)(F)F)c2)c1	i	i	i	i	3µM	i
COc1ccc(CCN2C(=O)CC(Cc3ccc(C)cc3)C2=O)cc1OC (stereo not drawn)	i	i	i	?	12µM	i
O=S(=O)(Nc1cccc(C(F)(F)F)c1)c1cnc[nH]1	i	i	i[11.4 µM]	i	i	i
CCOC(=O)c1ccc(NC(=O)CSc2nccn2-c2cc(C)cc(C)c2)cc1	i	i	i	i	nt	nt
Cc1ccc(CCNC(=O)C2CCCN(S(=O)(=O)c3c(C)nn(C)c3C)C2)cc1 (stereo not drawn)	i	i	i	i	27µM	i
Cc1cc(C)cc(-n2ncc3c2CCCC3NC(=O)CN2CCCC2=O)c1 (stereo not drawn)	i	i	i	?	30µM	i
CCOC(=O)c1scc(-c2ccc(C)cc2)c1S(=O)(=O)N1CCN(c2ccccc2)CC1	i	i	i	i	nt	nt
c1cc2c(cc1CN1CCN(C3CCCCCC3)CC1)OCO2	i	i	i	i	i	56µM
Cc1cc(C)n(CCc2nc(-c3ccc(C)o3)cs2)n1	i	i	?	?	?	8.9µM
SMILES	mIDH1 inhibitor	TrxR1 substrate	TrxR1 inh	VDR inhibitor	PLK1 PBD block	Sfp inh
Cc1ccc(SCC(=O)NCc2ccco2)cc1	i	i	i	i	i	i
Nc1sccc1C(=O)c1ccc(Cl)cc1	i	i	i	i	i	?
COc1ccc(-c2cc(C(F)(F)F)nc(-n3cc(Br)cn3)n2)cc1	i	i	i	i	i	22µM
COc1ccc(OC)c(NC(=O)Cn2cnc3sc(C)c(S(=O)(=O)N4CCN(c5ccccc5OC)CC4)c3c2=O)c1	i	i	i	i	nt	nt
COc1ccc(NC(=O)c2cccc(N3C(=O)C4C5C=CC(C6CC56)C4C3=O)c2)c(OC)c1 (stereo not drawn)	i	i	i	i	24µM	i
COC(=O)c1ccc2[nH]c3c(c2c1)CC(C)CC3 (stereo not drawn)	i	i	i	?	i	i
CC(C)CCNC(=O)c1cnn2c(C(F)(F)F)cc(-c3ccco3)nc12	i	i	7.1µM	i	i	50µM
CC(C)NS(=O)(=O)c1cc(C(F)(F)F)ccc1/C=C/C(=O)O	nt	i	?	nt	nt	nt
COc1cc(C2CC(=O)Oc3ccc(O)cc32)cc(OC)c1OC (stereo not drawn)	nt	nt	nt	i	nt	50µM
CCc1nnc(NC(=O)CSc2nnc(-c3ccccc3O)o2)s1	i	i	i	i	23.8µM	i
CC(=O)OCCBr	nt	nt	nt	i	nt	i
CCn1c(CSc2n[nH]c(N)n2)nc2cc(C(=O)O)ccc21	i	i	i	?	i	79µM
Oc1ccc(CN2CCN(Cc3ccccc3)CC2)c2cccnc12	i	i	14µM	i	?	i
CC1CCN(Cc2nc(Cl)c3c4c(sc3n2)CCC4)CC1	i	i	32µM	i	i	i
O=C(CN1C(=O)c2ccccc2Sc2ncccc21)Nc1cccc(C(F)(F)F)c1	i	i	i	i	nt	nt
COC(=O)C12CC3(CCC4C5C(C(OCc6ccccc6)C41)C52)OCCO3 (stereo not drawn)	nt	nt	nt	nt	nt	i
CN(C)/N=C/c1ccc(Sc2ccc([N+](=O)[O-])cc2[N+](=O)[O-])o1	i	i	50µM	i	i	i
O=C(NC(NC(=S)Nc1ccccc1C(=O)O)C(Cl)(Cl)Cl)c1cccc([N+](=O)[O-])c1 (stereo not drawn)	i	i	i	?	24µM	i
O=C(NCC1CCCCC1)c1csc([C@@H]2O[C@H](CO)[C@H](O)[C@H](O)[C@H]2O)n1	nt	nt	nt	nt	i	nt
Cc1cnc(CNC(=O)c2ccc3sc([C@H]4C[C@H](O)[C@@H](CO)O4)nc3c2)cn1	nt	nt	nt	nt	i	nt
CC(C)C(C(=O)O)N1C(=O)/C(=C/C=C/c2ccco2)SC1=S (stereo not drawn)	i	?	31.6µM	i	2.99µM	20µM
O=C(CCS(=O)(=O)c1ccc(Cl)cc1)Nc1ccccc1Br	i	i	i	i	i	i
COc1ccc(-c2n[nH]c3c2cnc2cc(OC)c(OC)cc23)cc1	i	i	i	i	nt	nt
COc1ccc(OC)c(NC(=S)NCC(c2cccnc2)N2CCOCC2)c1 (stereo not drawn)	i	i	i	i	15µM	i
O=C1N/C(=C/c2ccc(Br)s2)C(=O)N1c1ccccc1	i	i	i	i	i	?
Cc1sc(-n2c(C)ccc2C)c(C#N)c1C	i	i	i	79.4µM	18.9µM	63.1µM
CN(C)/C=C1\NC(=S)N(c2ccc(Cl)cc2)C1=O	i	i	i	i	26.7µM	31.6µM
C=CCOc1ccc(/C=C2\SC(=Nc3cccnc3)NC2=O)cc1	i	i	i[11.4 µM]	i	i	i
Oc1cccc(C(=S)N2CCCCC2)c1	i	i	i	?	11µM	22µM
COc1cc(C(=O)Oc2ccc(Br)cc2C(=S)N2CCOCC2)cc(OC)c1OC	i	i	i	?	17µM	32µM
